ssDAF12 agonist: S. stercoralis DAF-12 activation, primary screen; HEK293 ssDAF-12/GRIP1 lit1-tk-luc reporter, luminescence; % of 3 µM dafachronic acid response; activation, % at 6.8 µM; 370,000 tested, 1% active; AID 652126;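 active = activation above the mean over all tested compounds plus 3 SD, cut at about 0.9% in these data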
AHR act: activates the human aryl hydrocarbon receptor. P35869. AHR-responsive luciferase reporter cells, luminescence. activation, % at 5 µM. 320,000 tested, 2.5% active. AID 2796; in the data active = activation above about 47%
DAX1 inh-1: DAX1 (NR0B1) inhibition, primary screen; 370,000 tested, 1.1% active; inhibition, % at 6.8 µM; HEK293T StAR-luciferase reporter, SF-1/DAX-1 repression relief;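 active = inhibition above the mean over all tested compounds plus 3 SD, cut at about 3.6% in these data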;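 also: higher inhibition means more luminescence from relief of DAX-1 repression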
DAX1 inh-2: inhibits human nuclear receptor DAX1. inhibition, % at 6.75 µM. 340,000 tested, 0.99% active. AID 504766. P51843. HEK293 Gal4-DAX1 luciferase reporter, luminescence;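 active = inhibition above the mean over all tested compounds plus 3 SD, cut at about 4.2% in these data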;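 also: inhibition shows as a rise in luminescence from relieved DAX1 repression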
Target sequence (P51843 207-470 limits assumed): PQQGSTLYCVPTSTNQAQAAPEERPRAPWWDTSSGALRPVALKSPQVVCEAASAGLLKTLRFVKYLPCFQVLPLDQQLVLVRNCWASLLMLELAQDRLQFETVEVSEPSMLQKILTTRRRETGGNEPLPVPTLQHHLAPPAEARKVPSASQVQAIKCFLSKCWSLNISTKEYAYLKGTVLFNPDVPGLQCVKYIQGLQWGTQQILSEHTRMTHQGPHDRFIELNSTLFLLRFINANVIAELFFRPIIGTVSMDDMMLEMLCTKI
hcDAF-12 act: activators of H. contortus DAF-12 nuclear receptor; activation, % at 6.8 µM; HEK293 hcDAF-12 lit1-tk-luc reporter, luminescence; 0% DMSO, 100% Δ7-dafachronic acid; 370,000 tested, 1.4% active;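 active = activation above the mean of all tested compounds plus 3 SD, cut at about 5.5% in these data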
hgDAF-12 ag: activates the H. glycines DAF-12 receptor ligand-binding domain. HEK293 GAL4-hgDAF12 UAS-luciferase reporter, agonist luminescence; normalized to butyrate control. activation, % at 6.8 µM. 370,000 tested, 1.8% active. AID 687014;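 active = activation above a cutoff set at the mean of all screened compounds plus 3 SD, cut at about 10% in these data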
A number is an active result; - = inactive; . = not tested or not shown. A selection: hits, their analogues and other compounds. The true share with any hit is near 5.7%.

SMILES	ssDAF12 agonist	AHR act	DAX1 inh-1	DAX1 inh-2	hcDAF-12 act	hgDAF-12 ag
COc1ccccc1Oc1ccc(-c2cnc3ccccc3n2)cc1[N+](=O)[O-]	-	55.5	-	.	-	-
COc1ccc2c(c1OC)C(=O)OC2Nc1nc2ccccc2s1 (configuration not stated)	-	-	-	-	-	-
CC1(C)Cc2nc3sc(C(=O)NCCCO)c(N)c3cc2CS1	-	-	-	5.0	-	-
CC(C)(C)C(=O)Nc1cc(S(=O)(=O)Nc2ccc(Cl)cc2)ccc1O	-	-	-	4.3	-	-
CCC(=O)Nc1c(-c2ccc3ccccc3c2)nc2ccccn12	-	50	-	-	-	-
COc1ccc(N2C(=O)/C(=C/c3ccc([N+](=O)[O-])cc3)C=C2c2ccccc2)cc1	1.2	-	-	-	-	-
CCc1ccc2nc(NC(=O)Cn3cnc4ccccc4c3=O)sc2c1	1.2	-	-	-	-	-
O=C(O)C1CCC(CN(Cc2cccc(Br)c2)C(=S)Nc2ccccc2F)CC1 (configuration not stated)	-	-	-	-	-	-
Cc1cccn2c(=O)cc(COC(=O)C(C)Oc3ccccc3)nc12 (configuration not stated)	-	-	-	-	-	-
CC(=O)N1CCN(c2ccc(NCc3ccc(F)cc3)cc2)CC1	-	-	-	-	-	-
Oc1c(C=C2N=c3ccccc3=N2)sc(=S)n1C1CCCC1	-	59.0	-	-	-	-
CC(C)=CCC/C(C)=C/COc1c2occc2cc2ccc(=O)oc12	-	69.3	-	-	-	-
CSc1nsc(SCC(=O)Nc2ccc(Br)cn2)n1	-	48	-	-	-	-
CC1CCCN(C(=O)CSCC(=O)Nc2nc(-c3cccs3)cs2)C1 (configuration not stated)	-	-	-	-	6.4	-
Cc1ccc(C)n1-c1nccc(-c2cccs2)n1	-	-	-	-	-	-
COc1ccc(Nc2nc(N)nc(SCc3nnc(C)s3)n2)cc1	-	56	-	-	-	-
Cc1ccc(NC(=O)Cc2nnc(N)s2)cc1	-	-	-	.	-	-
COc1ccccc1NC(=O)COC(=O)Cc1c[nH]c2ccccc12	-	-	-	-	6.3	-
CC1Cc2ccccc2N1C(=O)CCn1c(=O)oc2ccccc21 (configuration not stated)	-	-	-	-	-	-
O=C(Nc1ccc2c(c1)OCO2)c1cc(C2CCCCN2C(=O)CCc2ccccc2)on1 (configuration not stated)	-	.	-	.	-	-
Cc1nc(C2COc3ccccc3O2)sc1C(=O)O (configuration not stated)	-	-	-	5.5	-	-
CCc1ccccc1NC(=O)CN1C(=O)c2ccccc2S1(=O)=O	-	-	-	4.5	-	-
CSc1ccc(-c2sc(Nc3cccc4ccccc34)n[n+]2-c2ccccc2)cc1	-	-	-	-	-	-
O=C(NCCCc1ccccc1)c1cccc(S(=O)(=O)N2CCOCC2)c1	-	-	-	-	-	-
CCOc1c2ccc(C(=O)N[C@H](C)C3CCCCC3)cc2nn1CCOC	-	-	-	-	-	-
SMILES	ssDAF12 agonist	AHR act	DAX1 inh-1	DAX1 inh-2	hcDAF-12 act	hgDAF-12 ag
O=C(O)c1cc(S(=O)(=O)Nc2ccc(OCc3ccccc3)cc2)ccc1Br	-	-	-	-	-	-
Cc1ccc(-c2nc3ncccc3o2)cc1N	-	67	-	-	5.8	-
CN1C(=O)/C(=C/c2ccccc2OCc2cccc(F)c2)N(C)C1=S	-	50.4	-	-	-	-
O=C1c2ccccc2C(c2nnnn2-c2ccc3c(c2)OCCO3)N1CCCn1ccnc1 (configuration not stated)	-	.	3.9	.	-	-
OC(CN1CCOCC1)Cn1c2c(c3ccccc31)CCCC2 (configuration not stated)	-	-	-	-	-	-
Cc1ccc(NC(=O)c2ccc3c(=O)n4c(nc3c2)CCC4)cc1F	-	-	-	-	-	-
N#Cc1cc2cc(Cl)ccc2[nH]c1=O	-	.	4.1	.	-	-
Cc1ccccc1NC(=O)NC1(C(=O)N2CCOCC2)CCCCC1	-	-	-	-	-	-
COc1ccc(NC(=O)c2ccc3c(c2)C(=O)N(CC2CCCO2)C3=O)cc1 (configuration not stated)	-	-	-	-	-	-
COc1cc(OC)cc(C(=O)Nc2c(F)cccc2F)c1	-	59	-	-	-	-
COC(=O)c1cnn(-c2ccccc2)c1C(OC)OC	-	-	-	4.5	-	-
CC(=O)c1sc(NC(=O)C(C)(C)C)nc1C	-	-	-	-	-	-
O=C(Nc1cccnc1)c1ccc(F)cc1	-	-	-	-	-	-
